Records with an inconclusive call do not appear. Activity calls are given as the source filed them. Calls follow the shape of the dose curve; as a rule, active = well fitted curve in the direction sought with a large enough effect; inconclusive = small, poorly fitted or top-dose-only effect, or another doubt; inactive = no such curve, though single readings can be large or run the other way.
These compounds were tested against Metallo-beta-lactamase type 2 (Klebsiella pneumoniae) (UniProt C7C422) (assay: qHTS to identify inhibitors of the New Delhi Metallo-beta-lactamase (NDM): assay validation screen against the NCATS LOPAC Collection (AID 1794843;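 also: nitrocefin turnover by NDM-1 measured as 485 nm absorbance at plateau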)). Conditions: NDM-1 enzyme, nitrocefin hydrolysis, absorbance 485 nm; series mostly up to 38.4 µM.
Chain of Metallo-beta-lactamase type 2 (Klebsiella pneumoniae) (C7C422 whole entry, looked up): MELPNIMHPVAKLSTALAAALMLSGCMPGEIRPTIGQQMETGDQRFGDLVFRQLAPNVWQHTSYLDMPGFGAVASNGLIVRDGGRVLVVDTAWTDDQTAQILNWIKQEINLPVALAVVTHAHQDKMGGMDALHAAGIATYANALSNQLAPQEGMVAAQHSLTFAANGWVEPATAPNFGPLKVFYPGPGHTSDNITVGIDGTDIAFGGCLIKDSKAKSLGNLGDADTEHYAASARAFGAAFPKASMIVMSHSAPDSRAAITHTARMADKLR
In short: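 NDM-1 at 2 nM final in 50 mM HEPES pH 7.0, 1 uM ZnSO4, 0.01% Tween20, preincubated with LOPAC compounds pinned in DMSO; 50 uM nitrocefin (stock) added. Hydrolysis read as absorbance at 485 nm in the plateau phase.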

Q: For `CC[N+](CC)(CC)CCOc1cccc(OCC[N+](CC)(CC)CC)c1OCC[N+](CC)(CC)CC`, which outcome is on record?
A: inactive

Q: How did the outcome turn out when `Clc1ccc2nsnc2c1NC1=NCCN1` was run?
A: inactive

Q: With `Cc1cc(C(C)(C)C)cc(C)c1CC1=NCCN1` as the compound, how does the outcome read?
A: inactive

Q: With `COC(=O)Nc1nc2ccc(C(=O)c3cccs3)cc2[nH]1` as the compound, how does the outcome read?
A: inactive

Q: Which outcome does the source give for `Clc1ccc(C(c2ccccc2Cl)C(Cl)Cl)cc1` (stereo not given) here?
A: inactive

Q: Which outcome does the source give for `Cc1cnc(C(=O)NCCc2ccc(S(=O)(=O)NC(=O)NC3CCCCC3)cc2)cn1` here?
A: inactive

Q: With `COc1cc2nc(N(C)CCCNC(=O)C3CCCO3)nc(N)c2cc1OC` (stereo not given) as the compound, how does the outcome read?
A: inactive

Q: `CC(C)NCC(O)c1ccc(O)c(O)c1` (stereo not given) was tested. Which outcome did it give?
A: inactive

Q: `CC(C)C(=O)Nc1ccc([N+](=O)[O-])c(C(F)(F)F)c1` was tested. Which outcome did it give?
A: inactive

Q: With `CCOC(=O)Nc1ccc(NCc2ccc(F)cc2)nc1N` as the compound, how does the outcome read?
A: inactive

Q: How did the outcome turn out when `O=C(c1ccc(OCCN2CCCCC2)cc1)c1c(-c2ccc(O)cc2)sc2cc(O)ccc12` was run?
A: inactive

Q: `CN(Cc1cnc2nc(N)nc(N)c2n1)c1ccc(C(=O)N[C@@H](CCC(=O)O)C(=O)O)cc1` was tested. Which outcome did it give?
A: inactive

Q: With `COc1ccc2[nH]cc(CCNC(C)=O)c2c1` as the compound, how does the outcome read?
A: inactive

Q: Which outcome does the source give for `CN1CCN(CCCN2c3ccccc3Sc3ccc(Cl)cc32)CC1` here?
A: inactive

Q: With `COc1cc2nc(N3CCN(C(=O)c4ccco4)CC3)nc(N)c2cc1OC` as the compound, how does the outcome read?
A: inactive

Q: With `O=c1c(-c2ccc(O)cc2)coc2cc(O)cc(O)c12` as the compound, how does the outcome read?
A: inactive

Q: Which outcome does the source give for `NCCS(=O)(=O)O` here?
A: inactive

Q: With `Cn1cnc2c1c(=O)[nH]c(=O)n2C` as the compound, how does the outcome read?
A: inactive

Q: With `NCCc1cnc[nH]1` as the compound, how does the outcome read?
A: inactive

Q: With `NCCCCCC(=O)O` as the compound, how does the outcome read?
A: inactive

From PubChem BioAssay (NCATS)
